The panel holds about 83,000 compounds, 20% with a hit somewhere; the sample as a whole holds those more often.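 The test compound was applied at a single concentration to cells in 96-well plates for 48 hours, and percent growth was recorded.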 Values without a mark were called inactive. The source made the active and inactive calls. The calls were made as follows: active = growth percent below 10; inactive = the rest.

For this test, the system named is HCC-2998 colon. The test is described as follows: NCI-60 one-dose screen, 48 h (100 = growth as untreated, 0 = no growth, -100 = all killed). To be noted: 10 µM unless noted.
Regarding `N#C/C(=C\c1ccc(-c2ccc(Cl)cc2)o1)C(=O)Nc1ncc(Cc2ccc(Br)cc2)s1`, the growth is 62.4%.

As to `O=C(COc1ccc(/C=C2\C(=O)Nc3ccc(Cl)cc32)cc1)Nc1ccc(Cl)cc1`, the growth was 89%.

As for `CC(O)c1cccc(/C(N)=N/C(N)=N/c2nc3ccccc3s2)c1` (centres undefined), the growth was 118%.

Regarding `O=C(CN1CCN(c2cc(=O)[nH]c3ccc(F)cc23)CC1)N(c1ccccc1)c1ccccc1`, the growth is 106%.

Turning to `Cn1c(SCC(=O)c2ccc(Br)cc2)nc2ccccc2c1=O`, the growth was 108%.

Regarding `NC(N)=NS(=O)(=O)c1ccc(N=Nc2c(N)nn(-c3ccc([N+](=O)[O-])cc3[N+](=O)[O-])c2N)cc1`, the growth was 113%.

Regarding `Cc1cc2nc3c4cc(C#N)ccc4n(CCN(C)C)c3nc2cc1C`, the growth is -73% (active).

Turning to `O=C(CCCCCCN1CC(=O)N2[C@@H](c3cccs3)c3[nH]c4ccccc4c3C[C@H]2C1=O)NO`, the growth was 101%.

`O=C(CSc1nc2ccccc2c(=O)n1CCc1ccccc1)Nc1ccc(S(=O)(=O)Nc2ccc(Cl)nn2)cc1`: the growth is 102%.

On to `CC1=C(C)C(=O)C(Nc2ccc(C)c(C)c2)=C(Br)C1=O`, for which the growth was 96.4%.

As to `COc1cc(/C=C2/C(=O)Nc3ccc(Cl)cc32)ccc1OCc1ccc(Cl)cc1`, the growth was 107%.

On to `Cc1ccc2c(n1)C(=O)C(Cl)=C(Nc1ccc(C(C)C)cc1)C2=O`, for which the growth was 3.71% (active).

As to `CN1CCN(c2ccc(Nc3nc(NCCNS(=O)(=O)c4ccccc4)c4sccc4n3)cc2)CC1`, the growth is 106%.

As for `CNC(=O)c1cc(N2CCc3cc(NC(=O)Nc4ccc(N5CCN(C)CC5)c(C(F)(F)F)c4)ccc32)ccn1`, the growth was 84.9%.

The values are drawn from PubChem BioAssay (NCI).
